This passage reports binding signal results from paper PMC11006913.

Positions count from the first letter of the chain named.

What all share (test): PBM; 200 nM protein, PBS
Common to all, as to details: dsDNA, one strand shown

Experiment [1] concerns the target HOXA4 (Homo sapiens, UniProt Q00056 201-287, W262R).
The target in experiment [2] is HOXA4 (Homo sapiens, UniProt Q00056 201-287, R217L).
The target of experiment [3] is HOXA4 (Homo sapiens, UniProt Q00056 201-287).
In experiment [4] the target is HOXC9 (Homo sapiens, UniProt P31274 178-260, K195R).
Chain of HOXC9 (Homo sapiens, UniProt P31274 178-260, K195R) (P31274 178-260 K195R): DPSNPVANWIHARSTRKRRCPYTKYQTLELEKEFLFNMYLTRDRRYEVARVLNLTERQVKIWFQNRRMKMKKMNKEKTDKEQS
The target in another experiment is T1, VENTX (Homo sapiens, UniProt O95231 78-163).
T1 sequence: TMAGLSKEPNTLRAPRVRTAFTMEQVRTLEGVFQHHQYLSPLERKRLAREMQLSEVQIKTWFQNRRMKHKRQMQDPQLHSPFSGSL

In experiment [5] the target is T2, SIX6 (Homo sapiens, UniProt O95475 114-200, H141N).
T2 sequence: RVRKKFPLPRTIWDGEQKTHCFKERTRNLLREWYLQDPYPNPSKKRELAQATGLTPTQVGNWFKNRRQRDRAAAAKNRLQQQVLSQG

Experiment [6] has as its target HOXC9 (Homo sapiens, UniProt P31274 178-260).
Experiment [7] addresses T3, SIX6 (Homo sapiens, UniProt O95475 114-200, T165A).
T3 sequence: T2 sequence with N28H, T52A

For experiment [8], the target named is HOXC9 (Homo sapiens, UniProt P31274 178-260, R193K).
Chain of HOXC9 (Homo sapiens, UniProt P31274 178-260, R193K) (P31274 178-260 R193K): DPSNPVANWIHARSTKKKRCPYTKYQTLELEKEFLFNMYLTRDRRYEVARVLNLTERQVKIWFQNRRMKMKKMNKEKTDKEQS
In experiment [9] the target is T4, SIX6 (Homo sapiens, UniProt O95475 114-200).
T4 sequence: T2 sequence with N28H

The target of experiment [10] is HOXC9 (Homo sapiens, UniProt P31274 178-260, R222W).
Chain of HOXC9 (Homo sapiens, UniProt P31274 178-260, R222W) (P31274 178-260 R222W): as the sequence (P31274 178-260 R193K) above, with K16R, R45W counted along it
Experiment [11] deals with HOXB6 (Homo sapiens, UniProt P17509 132-218, K202E).
Chain of HOXB6 (Homo sapiens, UniProt P17509 132-218, K202E) (P17509 132-218 K202E): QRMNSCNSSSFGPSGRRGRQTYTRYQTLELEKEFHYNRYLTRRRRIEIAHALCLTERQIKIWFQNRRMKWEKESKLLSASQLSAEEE
Experiment [12] deals with HOXB6 (Homo sapiens, UniProt P17509 132-218).
Chain of HOXB6 (Homo sapiens, UniProt P17509 132-218) (P17509 132-218): as the sequence (P17509 132-218 K202E) above, with E71K counted along it
Experiment [13] has as its target VAX1 (Homo sapiens, UniProt Q5SQQ9 86-172).
Experiment [14] deals with VAX1 (Homo sapiens, UniProt Q5SQQ9 86-172, T142I).
Chain of VAX1 (Homo sapiens, UniProt Q5SQQ9 86-172, T142I) (Q5SQQ9 86-172 T142I): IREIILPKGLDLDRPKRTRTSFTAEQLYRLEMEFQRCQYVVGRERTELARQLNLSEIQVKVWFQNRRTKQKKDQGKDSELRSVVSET
Experiment [15] deals with VAX1 (Homo sapiens, UniProt Q5SQQ9 86-172, K157R).
Chain of VAX1 (Homo sapiens, UniProt Q5SQQ9 86-172, K157R) (Q5SQQ9 86-172 K157R): as the sequence (Q5SQQ9 86-172 T142I) above, with I57T, K72R counted along it
For another experiment, the target named is HOXB9 (Homo sapiens, UniProt P17482 171-250, T197M).
Chain of HOXB9 (P17482 171-250 T197M): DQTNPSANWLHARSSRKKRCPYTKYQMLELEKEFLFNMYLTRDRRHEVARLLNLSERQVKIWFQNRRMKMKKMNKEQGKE
Experiment [16] addresses CRX (Homo sapiens, UniProt O43186 26-111).
The target in experiment [17] is CRX (Homo sapiens, UniProt O43186 26-111, E42D).
Chain of CRX (Homo sapiens, UniProt O43186 26-111, E42D) (O43186 26-111 E42D): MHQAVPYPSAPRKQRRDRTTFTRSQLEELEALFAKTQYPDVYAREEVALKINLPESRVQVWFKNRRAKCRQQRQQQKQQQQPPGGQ
For experiment [18], the target named is CRX (Homo sapiens, UniProt O43186 26-111, R41L).
Chain of CRX (Homo sapiens, UniProt O43186 26-111, R41L) (O43186 26-111 R41L): as the sequence (O43186 26-111 E42D) above, with R16L, D17E counted along it

Chain of HOXA4 (Homo sapiens, UniProt Q00056 201-287, R217L) (Q00056 201-287 R217L): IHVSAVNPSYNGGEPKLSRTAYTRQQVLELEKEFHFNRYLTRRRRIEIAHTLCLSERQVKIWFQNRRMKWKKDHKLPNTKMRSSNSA
Chain of HOXC9 (Homo sapiens, UniProt P31274 178-260) (P31274 178-260): as the sequence (P31274 178-260 R193K) above, with K16R counted along it
Chain of HOXA4 (Homo sapiens, UniProt Q00056 201-287, W262R) (Q00056 201-287 W262R): as the sequence (Q00056 201-287 R217L) above, with L17R, W62R counted along it
Chain of HOXA4 (Homo sapiens, UniProt Q00056 201-287) (Q00056 201-287): as the sequence (Q00056 201-287 R217L) above, with L17R counted along it
Chain of CRX (Homo sapiens, UniProt O43186 26-111) (O43186 26-111): as the sequence (O43186 26-111 E42D) above, with D17E counted along it
Chain of VAX1 (Homo sapiens, UniProt Q5SQQ9 86-172) (Q5SQQ9 86-172): as the sequence (Q5SQQ9 86-172 T142I) above, with I57T counted along it

On to CCGAGACC, for which the binding signal in the experiment with HOXA4 [1] is 9.83 upbm affinity estimate (log intensity, higher = more binding, comparable within an allelic series); in the experiment with HOXA4 [2], 9.77 upbm affinity estimate (log intensity, higher = more binding, comparable within an allelic series); with HOXA4 [3], 9.83 upbm affinity estimate (log intensity, higher = more binding, comparable within an allelic series).
For CAGCCAGG, the binding signal with HOXC9 [4] was 9.53 upbm affinity estimate (log intensity, higher = more binding, comparable within an allelic series); in the experiment with VENTX it was 8.23 upbm affinity estimate (log intensity, higher = more binding, comparable within an allelic series); with SIX6 [5], 9.06 upbm affinity estimate (log intensity, higher = more binding, comparable within an allelic series); with HOXC9 [6] it was 9.58 upbm affinity estimate (log intensity, higher = more binding, comparable within an allelic series); in the experiment with SIX6 [7], 9.02 upbm affinity estimate (log intensity, higher = more binding, comparable within an allelic series); with HOXC9 [8] it was 9.41 upbm affinity estimate (log intensity, higher = more binding, comparable within an allelic series). The binding signal in the experiment with SIX6 [9] is 9.07 upbm affinity estimate (log intensity, higher = more binding, comparable within an allelic series); with HOXC9 [10] it was 9.62 upbm affinity estimate (log intensity, higher = more binding, comparable within an allelic series).
As to GCAATTAC, the binding signal with HOXB6 [11] was 9.75 upbm affinity estimate (log intensity, higher = more binding, comparable within an allelic series); with HOXB6 [12], 11.7 upbm affinity estimate (log intensity, higher = more binding, comparable within an allelic series).
Regarding CAGGCGCC, the binding signal with SIX6 [5] was 8.85 upbm affinity estimate (log intensity, higher = more binding, comparable within an allelic series); in the experiment with SIX6 [7], 8.89 upbm affinity estimate (log intensity, higher = more binding, comparable within an allelic series); with SIX6 [9] it was 8.81 upbm affinity estimate (log intensity, higher = more binding, comparable within an allelic series).
On to GCAGGCGC, for which the binding signal in the experiment with HOXA4 [1] was 9.8 upbm affinity estimate (log intensity, higher = more binding, comparable within an allelic series); with HOXA4 [2] it was 9.64 upbm affinity estimate (log intensity, higher = more binding, comparable within an allelic series); with HOXA4 [3], 9.74 upbm affinity estimate (log intensity, higher = more binding, comparable within an allelic series).
As to GCCAGCCC, the binding signal in the experiment with HOXC9 [4] is 9.67 upbm affinity estimate (log intensity, higher = more binding, comparable within an allelic series); in the experiment with SIX6 [5] it was 9.06 upbm affinity estimate (log intensity, higher = more binding, comparable within an allelic series); with HOXC9 [6], 9.67 upbm affinity estimate (log intensity, higher = more binding, comparable within an allelic series); in the experiment with SIX6 [7], 9.01 upbm affinity estimate (log intensity, higher = more binding, comparable within an allelic series); with HOXC9 [8], 9.67 upbm affinity estimate (log intensity, higher = more binding, comparable within an allelic series); with SIX6 [9] it was 8.98 upbm affinity estimate (log intensity, higher = more binding, comparable within an allelic series). In addition, the binding signal with VAX1 [13] is 7.02 upbm affinity estimate (log intensity, higher = more binding, comparable within an allelic series); with HOXC9 [10], 9.62 upbm affinity estimate (log intensity, higher = more binding, comparable within an allelic series); with VAX1 [14], 7.2 upbm affinity estimate (log intensity, higher = more binding, comparable within an allelic series); with VAX1 [15] it was 7.16 upbm affinity estimate (log intensity, higher = more binding, comparable within an allelic series).
As for AATTATTA, the binding signal with HOXB9 was 10.1 upbm affinity estimate (log intensity, higher = more binding, comparable within an allelic series); in the experiment with HOXB6 [11] it was 10.1 upbm affinity estimate (log intensity, higher = more binding, comparable within an allelic series); with HOXA4 [2] it was 12 upbm affinity estimate (log intensity, higher = more binding, comparable within an allelic series); in the experiment with HOXC9 [10] it was 11.1 upbm affinity estimate (log intensity, higher = more binding, comparable within an allelic series); with VAX1 [14], 12.3 upbm affinity estimate (log intensity, higher = more binding, comparable within an allelic series); with HOXB6 [12], 11.8 upbm affinity estimate (log intensity, higher = more binding, comparable within an allelic series).
ACCGTCCG: the binding signal was 8.31 upbm affinity estimate (log intensity, higher = more binding, comparable within an allelic series) with CRX [16]; 8.44 upbm affinity estimate (log intensity, higher = more binding, comparable within an allelic series) in the experiment with CRX [17]; 8.35 upbm affinity estimate (log intensity, higher = more binding, comparable within an allelic series) with CRX [18].
In the case of AGAGCGCG, the binding signal with CRX [16] was 8.2 upbm affinity estimate (log intensity, higher = more binding, comparable within an allelic series); with CRX [17], 8.22 upbm affinity estimate (log intensity, higher = more binding, comparable within an allelic series); with CRX [18], 8.22 upbm affinity estimate (log intensity, higher = more binding, comparable within an allelic series).
For TCCCCCCA, the binding signal was 9.6 upbm affinity estimate (log intensity, higher = more binding, comparable within an allelic series) with HOXA4 [1]; 9.7 upbm affinity estimate (log intensity, higher = more binding, comparable within an allelic series) with HOXA4 [2]; 9.81 upbm affinity estimate (log intensity, higher = more binding, comparable within an allelic series) in the experiment with HOXA4 [3].
On to CCAGCGCA, for which the binding signal with HOXC9 [4] was 9.45 upbm affinity estimate (log intensity, higher = more binding, comparable within an allelic series); in the experiment with HOXC9 [6] it was 9.65 upbm affinity estimate (log intensity, higher = more binding, comparable within an allelic series); with HOXC9 [8], 9.5 upbm affinity estimate (log intensity, higher = more binding, comparable within an allelic series); in the experiment with VAX1 [13] it was 7.28 upbm affinity estimate (log intensity, higher = more binding, comparable within an allelic series); with HOXC9 [10] it was 9.6 upbm affinity estimate (log intensity, higher = more binding, comparable within an allelic series); with VAX1 [14], 7.16 upbm affinity estimate (log intensity, higher = more binding, comparable within an allelic series). Also, the binding signal with VAX1 [15] is 7.39 upbm affinity estimate (log intensity, higher = more binding, comparable within an allelic series).
Regarding CGCAATTA, the binding signal in the experiment with HOXB6 [11] is 9.82 upbm affinity estimate (log intensity, higher = more binding, comparable within an allelic series); with HOXB6 [12] it was 11.7 upbm affinity estimate (log intensity, higher = more binding, comparable within an allelic series).
CGACGCGA: the binding signal with VENTX is 8.03 upbm affinity estimate (log intensity, higher = more binding, comparable within an allelic series).
For the sequence AGGCCCGC, the binding signal is 8.17 upbm affinity estimate (log intensity, higher = more binding, comparable within an allelic series) with CRX [16]; 8.1 upbm affinity estimate (log intensity, higher = more binding, comparable within an allelic series) with CRX [17]; 8.27 upbm affinity estimate (log intensity, higher = more binding, comparable within an allelic series) with CRX [18].
For the sequence ACAATTAT, the binding signal with HOXB9 was 9.96 upbm affinity estimate (log intensity, higher = more binding, comparable within an allelic series); with HOXB6 [11], 9.99 upbm affinity estimate (log intensity, higher = more binding, comparable within an allelic series).
CGCACGCC: the binding signal is 8.95 upbm affinity estimate (log intensity, higher = more binding, comparable within an allelic series) in the experiment with SIX6 [5]; 8.87 upbm affinity estimate (log intensity, higher = more binding, comparable within an allelic series) with SIX6 [7]; 8.9 upbm affinity estimate (log intensity, higher = more binding, comparable within an allelic series) in the experiment with SIX6 [9].
Take CCAGGACC: the binding signal with VENTX is 7.74 upbm affinity estimate (log intensity, higher = more binding, comparable within an allelic series).
Turning to CCGCCCCC, the binding signal in the experiment with VENTX was 7.95 upbm affinity estimate (log intensity, higher = more binding, comparable within an allelic series); in the experiment with HOXB6 [11], 8.84 upbm affinity estimate (log intensity, higher = more binding, comparable within an allelic series); with HOXB6 [12], 8.81 upbm affinity estimate (log intensity, higher = more binding, comparable within an allelic series).
Regarding GCCGGTCC, the binding signal with CRX [16] is 8.03 upbm affinity estimate (log intensity, higher = more binding, comparable within an allelic series); with CRX [17], 8.04 upbm affinity estimate (log intensity, higher = more binding, comparable within an allelic series); in the experiment with CRX [18], 8.24 upbm affinity estimate (log intensity, higher = more binding, comparable within an allelic series).
On to CCTAGCTC, for which the binding signal with HOXA4 [1] was 9.86 upbm affinity estimate (log intensity, higher = more binding, comparable within an allelic series); with VENTX, 8.47 upbm affinity estimate (log intensity, higher = more binding, comparable within an allelic series); in the experiment with HOXA4 [2] it was 9.83 upbm affinity estimate (log intensity, higher = more binding, comparable within an allelic series); with HOXA4 [3], 9.82 upbm affinity estimate (log intensity, higher = more binding, comparable within an allelic series).
Take GCCCCCCA: the binding signal with HOXA4 [1] is 9.56 upbm affinity estimate (log intensity, higher = more binding, comparable within an allelic series); with HOXB6 [11] it was 8.7 upbm affinity estimate (log intensity, higher = more binding, comparable within an allelic series); with HOXA4 [2], 9.68 upbm affinity estimate (log intensity, higher = more binding, comparable within an allelic series); in the experiment with HOXA4 [3], 9.71 upbm affinity estimate (log intensity, higher = more binding, comparable within an allelic series); in the experiment with HOXB6 [12], 8.91 upbm affinity estimate (log intensity, higher = more binding, comparable within an allelic series).
As to GTCCTGCA, the binding signal in the experiment with VENTX is 8.28 upbm affinity estimate (log intensity, higher = more binding, comparable within an allelic series).
Turning to GCCGTCGC, the binding signal is 8.32 upbm affinity estimate (log intensity, higher = more binding, comparable within an allelic series) with CRX [16]; 8.21 upbm affinity estimate (log intensity, higher = more binding, comparable within an allelic series) with CRX [17]; 8.17 upbm affinity estimate (log intensity, higher = more binding, comparable within an allelic series) in the experiment with CRX [18].
With GCCAGCGA, the binding signal with VENTX is 8.16 upbm affinity estimate (log intensity, higher = more binding, comparable within an allelic series).
On to AGAGGACC, for which the binding signal is 9.07 upbm affinity estimate (log intensity, higher = more binding, comparable within an allelic series) with HOXB6 [11] and 8.88 upbm affinity estimate (log intensity, higher = more binding, comparable within an allelic series) with HOXB6 [12].
In the case of CAGGCCGG, the binding signal in the experiment with HOXB6 [11] was 8.91 upbm affinity estimate (log intensity, higher = more binding, comparable within an allelic series); with HOXB6 [12], 8.84 upbm affinity estimate (log intensity, higher = more binding, comparable within an allelic series).
GCCGGCGA: the binding signal was 6.87 upbm affinity estimate (log intensity, higher = more binding, comparable within an allelic series) in the experiment with VAX1 [13]; 7.22 upbm affinity estimate (log intensity, higher = more binding, comparable within an allelic series) in the experiment with VAX1 [14]; 7.26 upbm affinity estimate (log intensity, higher = more binding, comparable within an allelic series) with VAX1 [15].
Regarding CTCTCCAG, the binding signal with VAX1 [13] is 7 upbm affinity estimate (log intensity, higher = more binding, comparable within an allelic series); with VAX1 [14], 7.16 upbm affinity estimate (log intensity, higher = more binding, comparable within an allelic series); with VAX1 [15] it was 7.01 upbm affinity estimate (log intensity, higher = more binding, comparable within an allelic series).
With TAATTGTA, the binding signal with HOXB6 [11] is 10 upbm affinity estimate (log intensity, higher = more binding, comparable within an allelic series).
Regarding CACGGCGG, the binding signal with HOXB6 [11] is 9.01 upbm affinity estimate (log intensity, higher = more binding, comparable within an allelic series); with HOXB6 [12] it was 8.99 upbm affinity estimate (log intensity, higher = more binding, comparable within an allelic series).
